uPA generation: blocks generation of uPA at the cell surface; AID 540303; Potency, µM (titrated, usually from 38.3 µM), without a hit: top-dose activity change, negative = inhibition, usual class: inhibitors; cell surface uPA generation assay, qHTS; 0.31% of 330,000 active; active = well fitted inhibition curve with a large enough effect; inconclusive = small, poorly fitted or top-dose-only effect; inactive = no such curve, though single readings can be large or run the other way; tested in mouse RAW 264.7 cells; note: potency is the fitted concentration of half-maximal effect; nearly all actives have a fitted effect of over 55% in size
DT40 TDP1 CPT: growth inhibition of DT40 Tdp1-/-;hTDP1 cells with camptothecin (screen for TDP1 inhibitors). chicken DT40 Tdp1-/-;hTDP1 cells + 20 nM CPT, ATP luminescence, 48 h. Potency, µM (top dose mostly 46.2 µM), inactives show at the highest dose activity change, negative = growth inhibition, actives largely listed as inhibitors. 12% of 420,000 active; note: potency is the fitted concentration of half-maximal effect; nearly all actives have a fitted effect of over 55% in size
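Chicken DT40 Tdp1-/- cells stably complemented with human TDP1 were seeded at 400 cells/well in medium containing 20 nM camptothecin, exposed to pin-transferred compounds, and grown at 37 °C for at least 48 hr. Viability was read as ATP luminescence.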
HT1080NT lethal: kills 2HG-producing HT-1080-NT fibrosarcoma cells; HT-1080-NT fibrosarcoma viability, CellTiter-Glo ATP luminescence, 48 h; Potency, µM (top dose mostly 46.1 µM), for inactives: at the top dose activity, negative = less viability, actives largely listed as cytotoxic; 1.6% of 360,000 active;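 note: NT is the 2HG producing partner of a matched IDH1 knockdown line; potency is the fitted concentration of half-maximal effect; 0% = DMSO-treated cells and -100% = media-only wells without cells; nearly all actives have a fitted effect of over 55% in size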
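Fibrosarcoma NT cells, 750 per well in 5% FBS RPMI, were exposed to compound for 48 hours. Viability: CellTiter-Glo luminescence.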
IL1B secr inh: inflammasome signaling inhibition, IL-1 beta readout. activity change, % at 57.5 µM. AID 743279. THP-1 LPS/ATP IL-1B secretion, AlphaLISA, 16 h; hits give low values. 4.7% of 360,000 active; in the data active = activity change below about -50%; inconclusive = mostly about -30% to -49%
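THP-1 cells pretreated 1 hr with compounds (up to 57.5 uM final), then stimulated with LPS (250 ng/mL final) plus ATP (1.25 mM final); secreted IL-1B measured by AlphaLISA after 16 hr, decreased signal indicating inhibition.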
HT1080 IDH1KD tx: HT-1080 IDH1 knockdown cell toxicity (counter line). Potency, µM (series often up to 46.1 µM), for the others: top-dose activity, negative = toxicity, most hits filed as cytotoxic. HT-1080 IDH1 knockdown viability, ATP luminescence, 48 h. AID 686971. 2% of 360,000 active;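 note: potency is the fitted concentration of half-maximal effect; 0% = DMSO wells and -100% = cell-free medium wells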
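After a 2 h attachment period, IDH1KD HT-1080 cells took pin-transferred compound for 48 h at 37 °C; ATP-based luminescence after 10 min room-temperature reagent incubation reported viability.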
TDP1 cell noCPT: qHTS for Inhibitors of human tyrosyl-DNA phosphodiesterase 1 (TDP1): qHTS in cells in absence of CPT | DT40 Tdp1-/- hTDP1 cells, no CPT, ATP luminescence, 48 h | Potency, µM (highest dose often 46.2 µM), inactives show at the highest dose activity change, negative = growth inhibition, usual class: inhibitors | 15% of 420,000 active | AID 686978, 2013; note: potency is the fitted concentration of half-maximal effect; nearly all actives have a fitted effect of over 55% in size
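Cells were dispensed at 400 per well, compounds added by pin tool, plates incubated ≥48 hr at 37 °C, then CellTiter-Glo added for 30 min at room temperature before luminescence reading. Line: DT40 Tdp1-/- complemented with hTDP1; camptothecin omitted.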
The depositor's hits bear a star; i = inactive; ? = inconclusive; / = no result shown; [ ] = dose if it differs, or a comment. A selection: hits, their analogues and other compounds. The true share with any hit is near 19%. Unless noted, calls come from the whole dose curve; as a rule, active = well fitted curve in the direction sought with a large enough effect; inconclusive = small, poorly fitted or top-dose-only effect, or another doubt; inactive = no such curve, though single readings can be large; an effect the other way counts as inactive or inconclusive. Unless noted, % is set by controls: 0 for no effect and ±100 for the full control effect.

SMILES | uPA generation | DT40 TDP1 CPT | HT1080NT lethal | IL1B secr inh | HT1080 IDH1KD tx | TDP1 cell noCPT
C[C@H](CO)N1C[C@H](C)[C@@H](CN(C)C(=O)Nc2ccc3c(c2)OCO3)Oc2c(NC(=O)Nc3ccc(C(F)(F)F)cc3)cccc2C1=O | ? | 13µM* | ? | 0 | ? | ?
C/C(=N\NC(=O)c1cc(-c2ccc(C)s2)[nH]n1)c1ccco1 | -12% | ? | -5% | -6 | -4% | 18µM*
O=C(c1cc2ccccc2o1)N1CCN(S(=O)(=O)c2ccccc2)CC1 | 12% | 12µM* | 1% | -1 | -2% | -21%
COc1ccccc1C(=O)N(Cc1ccco1)Cc1ccccc1F | / | ? | / | / | / | 21µM*
COc1ccc(-c2cc(=O)c3ccc(O)cc3o2)cc1 | ? | ? | -15% | 5 | -16% | ?
Cn1nc(C(C)(C)C)cc1C(=O)N1CCCC(c2cc(C(=O)Nc3ccccc3Cl)no2)C1 (configuration not stated) | / | ? | -16% | -20 | -20% | 23µM*
Cc1ccccc1NC(=O)COC(=O)/C=C/c1cccc(C(F)(F)F)c1 | -1% | 3% | 17% | 1 | 14% | -6%
O=S1(=O)N[C@H](Cc2ccccc2)COc2cc(N3CC[C@H](O)C3)ccc21 | / | ? | -15% | 28 | -24% | ?
CCOC(=O)c1c(C)oc2nc(C)nc(NCCCN3CCN(c4cc(Cl)ccc4C)CC3)c12 | / | ? | / | / | / | -14%
Clc1nc(NCc2ccco2)c2[nH]cnc2n1 | / | -3% | / | / | / | ?
Cc1onc(-c2ccccc2)c1C(=O)N1CCCN2C(=O)c3ccccc3C21 (configuration not stated) | -1% | 15% | 12% | 18 | 5% | -4%
Cn1c(C(=O)NCCc2ccccc2)cc2sc(Cl)cc21 | / | -18% | / | / | / | -18%
O=C(Cc1c(F)cccc1Cl)NNC(=O)Nc1ccc2c(c1)OCO2 | 3% | 0% | -5% | i | -1% | 1%
N#CCCCCN1CCCC1 | -8% | -3% | 18% | 4 | 14% | 26%
CC(NS(C)(=O)=O)C(c1cccs1)N1CCN(c2ccccc2)CC1 (configuration not stated) | -1% | -1% | -1% | -10 | 19%[9.24 µM] | -7%
CC1(C(=O)Nc2ccccc2)Cc2c(-c3ccc4c(c3)OCO4)ccnc2O1 (configuration not stated) | / | ? | ? | -26 | ? | -13%
O=c1c(-c2ccc(Cl)cc2)nc2cnc(N3CCNCC3)nc2n1-c1ccccc1 | / | 4.1µM* | / | / | / | 4.6µM*
C/C(=N\NC(=O)COc1ccccc1[N+](=O)[O-])c1cccc(NC(=O)c2ccncc2)c1 | -8% | ? | 0% | i | -2% | 8.2µM*
O=c1[nH]c(SCc2ccc(F)cc2Cl)nc2ccccc12 | -1% | -42% | 1% | 10 | -2% | 21µM*
O=C(Nc1ccccc1Cl)Nc1ccccc1Cl | -1% | -19% | -19% | 7 | 19% | ?
O=C(O)C[C@H]1c2ccccc2S(=O)(=O)N1c1ccccc1 | 3% | ? | 11% | -4 | 7% | -25%
CCOC(=O)C1=C(c2ccccc2)N=c2s/c(=C\c3ccco3)c(=O)n2C1c1cccs1 (configuration not stated) | 4% | ? | 8% | -23 | 4% | ?
CCOc1ccc(NC(=O)C2CCN(c3nnc(C)c4c(C)n(-c5ccccc5)nc34)CC2)cc1 | / | -14% | / | / | / | -26%

Bioassay records: PubChem BioAssay, National Center for Advancing Translational Sciences (NCATS)
